# Experimental data as given in PubChem BioAssay AID720708 (National Center for Advancing Translational Sciences (NCATS), 2013).
# The whole screen tested about 360,000 compounds, of which about 660 (0.18%) were called active. A call without a number means that no potency is given here. Inconclusive results (about 2%) are left out. The call rests on the fitted dose curve; in most records, active means well fitted inhibition curve with a large enough effect; inconclusive means small, poorly fitted or top-dose-only effect; inactive means no such curve, though single readings can be large or run the other way. Many of the other results were omitted from the sample, so actives are more common in it than they were.
# Biological target: Rap guanine nucleotide exchange factor 4 (Homo sapiens) (UniProt Q8WZA2)
# Experiment: qHTS for Antagonist of cAMP-regulated guanine nucleotide exchange factor 2 (EPAC2): primary screen; further: nearly all actives have a fitted effect of over 45% in size
# Conditions: EPAC2 GEF exchange of Rap1B-BODIPY-GDP, fluorescence; series mostly up to 114 µM
# Text: In multi-cellular eukaryotic organisms, the effects of cAMP are transduced by two ubiquitously-expressed intracellular cAMP receptors, the classic protein kinase A/cAMP-dependent protein kinase (PKA/cAPK) and the more recently discovered exchange protein directly activated by cAMP/cAMP-regulated guanine nucleotide exchange factor (EPAC/cAMP-GEF). Both PKA and EPAC are ubiquitously expressed in all tissues, and an increase in intracellular cAMP levels will lead to the activation of both PKA and EPAC. Therefore, careful dissections of the individual role and relative contribution of EPAC and PKA within the overall cAMP signaling in various model systems are critical for further elucidating the mechanism of cAMP signaling. To date no EPAC-specific antagonists and agonist, as well as isoform-specific agonists have been reported, and developing EPAC-specific pharmacological probes to determine the physiological functions that EPAC play in the overall cAMP-mediated signaling remains a major challenge within the research field. Furthermore, identified regulators of EPAC may lead to new mechanism-based therapeutic strategies specifically targeting the EPAC / cAMP-signaling components as EPAC has been implicated to play important roles in major human pathological conditions such as diabetes, heart disease, and cancer.
# This qHTS will be used to screen the Molecular Libraries Small Molecule Repository (MLSMR) as a concentration-titration series using the NCGC unique quantitative screening (qHTS) platform to find inhibitors for EPAC2. In addition, this assay will also be used as a counterscreen for the EPAC1 qHTS. This fluorescent based assay is developed and validated for EPAC2 that measures exchange using EPAC effector Rap1 complex with BODIPY-GDP, a GDP analog with a tethered fluorophores. Inhibitors are identified by monitoring the change in fluorescence signal as the exchanged free BODIPY-GDP has a reduced fluorescence compared to Rap1-bound BODIPY-GDP. Decrease in signal (inhibition) is the desired outcome for the EPAC2 antagonist while no activity in this assay is desired for the EPAC1 antagonist counterscreen.
# NIH Chemical Genomics Center [NCGC]
# NIH Molecular Libraries Probe Centers Network [MLPCN]
# Assay Submitter (PI): Xiaodong Cheng, The University of Texas, Medical Branch
# Briefly, three uL of reagents (100 nM EPAC2, 250 nM RAP1B-BODIPY-GDP, 50 uM GDP) were dispensed into a 1536-well Greiner black solid-bottom medium binding assay plate. Controls and test compounds (23 nL) were transferred to the plate via a Kalypsys pin tool equipped with a 1536-pin array. The plates were centrifuged at 1,000 rpm for 15 seconds followed by 5 minute incubation at room temperature. The assay plates were read at 5 minute intervals for 30 minutes in the ViewLux plate reader using 480nm excitation and 540nm emission filters. The results were normalized to the agonist positive control ATA and DMSO.
# Potency means the concentration at half of the fitted maximal effect.
# Sequence of Rap guanine nucleotide exchange factor 4 (Homo sapiens) (Q8WZA2 whole entry, looked up): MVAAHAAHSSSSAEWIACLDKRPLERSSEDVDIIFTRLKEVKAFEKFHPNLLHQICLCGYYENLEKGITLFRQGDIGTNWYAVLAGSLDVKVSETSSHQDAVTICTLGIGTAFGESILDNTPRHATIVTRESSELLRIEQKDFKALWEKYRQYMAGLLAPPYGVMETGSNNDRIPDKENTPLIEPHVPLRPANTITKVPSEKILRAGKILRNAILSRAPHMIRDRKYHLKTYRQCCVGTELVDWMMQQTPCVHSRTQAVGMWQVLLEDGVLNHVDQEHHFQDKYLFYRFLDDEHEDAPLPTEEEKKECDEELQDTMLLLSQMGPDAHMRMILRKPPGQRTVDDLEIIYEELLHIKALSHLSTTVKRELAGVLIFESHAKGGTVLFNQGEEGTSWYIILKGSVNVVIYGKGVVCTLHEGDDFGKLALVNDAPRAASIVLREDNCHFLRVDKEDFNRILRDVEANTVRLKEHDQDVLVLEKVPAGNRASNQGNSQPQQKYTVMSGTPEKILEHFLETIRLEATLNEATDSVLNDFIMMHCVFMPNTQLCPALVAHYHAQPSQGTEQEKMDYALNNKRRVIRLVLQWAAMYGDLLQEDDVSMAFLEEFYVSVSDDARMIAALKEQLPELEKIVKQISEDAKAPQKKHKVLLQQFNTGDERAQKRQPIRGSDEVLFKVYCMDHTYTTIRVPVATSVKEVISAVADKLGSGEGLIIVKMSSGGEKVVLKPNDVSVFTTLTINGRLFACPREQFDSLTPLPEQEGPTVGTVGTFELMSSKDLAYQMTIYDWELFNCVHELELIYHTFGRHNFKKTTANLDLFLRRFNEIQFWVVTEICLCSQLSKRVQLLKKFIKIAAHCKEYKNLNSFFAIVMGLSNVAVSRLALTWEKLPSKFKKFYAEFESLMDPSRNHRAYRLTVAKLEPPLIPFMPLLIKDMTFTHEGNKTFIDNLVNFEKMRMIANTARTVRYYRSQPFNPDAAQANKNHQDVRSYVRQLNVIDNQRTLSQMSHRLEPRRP
row,SMILES,Potency
1,O=C(OCCN1CCOCC1)C1(c2ccccc2)CCCC1,inactive
2,Cn1c(O)c(C(=Nc2ccc(F)cc2)c2ccccc2)c(=O)n(C)c1=O,inactive
3,CC1=CC(=Cc2sc3ccccc3[n+]2C)C=C(C)O1,inactive
4,O=C(NC(c1ccc(Cl)cc1)P(=O)(Oc1ccccc1)Oc1ccccc1)OCc1ccccc1 (stereo not given),inactive
5,CCOP(=O)(OCC)C(Cc1ccccc1)N=C(c1ccccc1)c1ccccc1 (stereo not given),35.5 µM (active)
6,COC(=O)N1C(c2ccccc2)C1c1ccccc1 (stereo not given),31.6 µM (active)
7,CC(=O)N(C1=NCCCS1)c1ccccc1F,inactive
8,CN(c1ccccc1)c1ccc([N+](=O)[O-])c2nonc12,inactive
9,Oc1cc2c(cc1CN1CCN(c3ccccc3)CC1)OCO2,inactive
10,COC(=O)C1=C(c2cc3ccccc3s2)C[C@@H]2CC[C@H]1N2C(=O)NCc1cccc2ccccc12,inactive
11,CCCC[N+]1(C)C2CC(OC(=O)C(CO)c3ccccc3)CC1C1OC12 (stereo not given),inactive
12,COC(=O)C(c1ccccc1)N1CCCCCC1 (stereo not given),inactive
13,CCOC(=O)[C@]12Cc3ccccc3[C@H]1N(C1CCCCC1)C(=O)c1cc(OC)ccc12,3.16 µM (active)
14,C[C@]12CC[C@H](O)C[C@H]1CC[C@@H]1C2CC[C@]2(C)[C@@H](C3=CC(=O)OC3)[C@@H](O)C[C@]12O (stereo not given in full),inactive
15,Cc1ccc(-n2c(O)c(C=NCC3CCCO3)c(=O)[nH]c2=O)c(C)c1 (stereo not given),inactive
16,CCOP(=O)(OCC)C(NC(=O)c1ccc(OC)cc1)C(Cl)(Cl)Cl (stereo not given),inactive
17,ClC(Cl)(Cl)c1ccccc1,inactive
18,CC(c1ccccc1)(c1ccccc1)c1ccncc1,35.5 µM (active)
19,O=C(CN1CCCCC1)Nc1ccc(Br)cc1C(=O)c1ccccc1Cl,inactive
20,CCOP(=O)(OCC)C(NC(=O)c1ccc(C)cc1)C(Cl)(Cl)Cl (stereo not given),inactive
